The campaign covered roughly 2,700 compounds. About 160 (5.9%) showed an effect of 50% or more. This excerpt belongs to a sample that is enriched for strong results.

The target in this assay is Nonstructural protein 3 (Zika virus) (UniProt A0A024AXB9).
Setting [1] is: PRVABC59, Concentration 50.0 uM, Number of replicates 1.0.
[2] abbreviates: PRVABC59, Concentration 10.0 uM, Number of replicates 1.0.

Nonstructural protein 3 (Zika virus), sequence (A0A024AXB9 as listed by the source): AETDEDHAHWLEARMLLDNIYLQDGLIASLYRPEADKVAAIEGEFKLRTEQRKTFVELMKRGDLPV

Broadly, the inhibition is the relative decrease from the control value, in per cent. Consider `CNC(=O)c1cc(Cl)c(F)cc1NS(=O)(=O)c1ccc(Oc2ccccc2Cl)cc1`, for which the inhibition worked out at 53.5% (PRVABC59, Concentration 49.5 uM, Number of replicates 2.0, Standard deviation 0.22897404989083275 %); 88.1% (PRVABC59, Concentration 99.01 uM, Number of replicates 2.0, Standard deviation 0.1399302344544729 %); 90.5% (PRVABC59, Concentration 198.0 uM, Number of replicates 2.0, Standard deviation 0.21988651500230783 %).

For the compound `CNC(=O)c1cc(Cl)c(OC)cc1NS(=O)(=O)c1ccc(Oc2ccccc2Cl)cc1`, the inhibition (PRVABC59, Concentration 49.5 uM, Number of replicates 2.0, Standard deviation 2.6404535290867552 %) is 34.2%; the inhibition (PRVABC59, Concentration 99.01 uM, Number of replicates 2.0, Standard deviation 0.459760751442422 %) is 79.4%; the inhibition (PRVABC59, Concentration 198.0 uM, Number of replicates 2.0, Standard deviation 0.11085228072983687 %) was 89.8%.

As to `O=Cc1ccc(N2CCC(C(=O)N3CCC(N4CCc5ccccc5C4)CC3)CC2)cc1`, the inhibition under setting [1] worked out at 31.7%.

Consider `NS(=O)(=O)c1nc(C(=O)N2CCc3c(CO)cccc32)n2ccccc12`, for which the inhibition came to 14.9% (PRVABC59, Concentration 49.5 uM, Number of replicates 2.0, Standard deviation 0.7415262579040602 %); 16% (PRVABC59, Concentration 99.01 uM, Number of replicates 2.0, Standard deviation 0.42632784815485236 %); 22.8% (PRVABC59, Concentration 198.0 uM, Number of replicates 2.0, Standard deviation 0.11314911538628655 %).

With `O=Cc1ccc(N2CCC(C(=O)NCCN3CCc4ccccc43)CC2)cc1`, under setting [1], the inhibition was found to be 67.9%.

In the case of `O=Cc1ccc(N2CCC(C(=O)Nc3ncc(Br)cc3O)CC2)cc1`, the inhibition under setting [1] was determined as 63.3%.

`O=Cc1ccc(N2CCC(C(=O)Nc3cccc(Br)n3)CC2)cc1`: the inhibition under setting [1] came to 69.5%.

Take `O=Cc1ccc(N2CCC(C(=O)NCc3cccc(-c4ccccc4)c3)CC2)cc1`: under setting [2], the inhibition was found to be 66.7%.

Turning to `CC1CCN(CCCCNC(=O)C2CCN(c3ccc(C=O)cc3)CC2)CC1`, the inhibition under setting [1] was found to be 38.3%.

On to `O=Cc1ccc(N2CCC(C(=O)Nc3ccc(Br)cc3O)CC2)cc1`, for which, under setting [1], the inhibition was determined as 36.5%.

For the compound `O=Cc1ccc(N2CCC(C(=O)NCCC3CCN(Cc4ccccc4)CC3)CC2)cc1`, the inhibition under setting [1] stood at 36.7%.

For `CC(=O)Nc1cccc(CNC(=O)C2CCN(c3ccc(C=O)cc3)CC2)c1`, under setting [2], the inhibition stood at 37.6%.

`O=Cc1ccc(N2CCC(C(=O)NCCc3ccccc3[N+](=O)[O-])CC2)cc1`: the inhibition under setting [1] was 31.8%.

For the compound `O=Cc1ccc(N2CCC(C(=O)NC[C@H](O)c3ccc(O)c(O)c3)CC2)cc1`, under setting [1], the inhibition stood at 37%.

Consider `O=Cc1ccc(N2CCC(C(=O)NCCc3ccc(O)c(O)c3)CC2)cc1`, for which the inhibition under setting [1] was found to be 48.5%.

Take `Cc1ccc(N)cc1NC(=O)c1ccc2c(c1)CCNCC2`: the inhibition runs as follows: (PRVABC59, Concentration 49.95 uM, Number of replicates 2.0, Standard deviation 12.72305005425739 %) -5.44%; (PRVABC59, Concentration 99.9 uM, Number of replicates 2.0, Standard deviation 9.350903464198954 %) 18.5%.

On to `Cc1ccc2cccc(NC(=O)C3CCN(c4ccc(C=O)cc4)CC3)c2n1`, for which, under setting [1], the inhibition turned out to be 60.8%.

For the compound `O=Cc1ccc(N2CCC(C(=O)NC[C@@H]3CCCN4CCCC[C@H]34)CC2)cc1`, under setting [1], the inhibition worked out at 36.4%.

With `CN1[C@@H]2CCC[C@H]1C[C@@H](NC(=O)C1CCN(c3ccc(C=O)cc3)CC1)C2`, the inhibition under setting [1] stood at 43.1%.

For `CCN1CCN(c2ccc(NC(=O)C3CCN(c4ccc(C=O)cc4)CC3)cc2)CC1`, under setting [1], the inhibition came to 54.8%.

Regarding `N#Cc1ccc(NC(=O)C2CCN(c3ccc(C=O)cc3)CC2)cc1Br`, the inhibition under setting [1] came to 22.8%.

Regarding `CCn1ccnc(N2CC[C@H](c3cccc(C#N)c3)C2)c1=O`, the inhibition was 20.3% (PRVABC59, Concentration 50.0 uM, Number of replicates 2.0, Standard deviation 16.00595625597801 %); 15.1% (PRVABC59, Concentration 100.0 uM, Number of replicates 2.0, Standard deviation 3.036416764525631 %); 25.1% (PRVABC59, Concentration 200.0 uM, Number of replicates 2.0, Standard deviation 6.611719762363672 %).

On to `CNc1cc(COc2cccnc2F)nc(N2CCNCC2)n1`, for which the inhibition by setting is: (PRVABC59, Concentration 49.5 uM, Number of replicates 2.0, Standard deviation 2.059359081452019 %) 4.89%; (PRVABC59, Concentration 99.01 uM, Number of replicates 2.0, Standard deviation 2.151250675148563 %) 12.3%; (PRVABC59, Concentration 198.0 uM, Number of replicates 2.0, Standard deviation 2.3891841335084476 %) 24%.

For `CCn1ccnc(N2CC[C@H](c3ccc(F)cc3)C2)c1=O`, the inhibition is 8.78% (PRVABC59, Concentration 49.5 uM, Number of replicates 2.0, Standard deviation 0.27991239382631117 %); 18.2% (PRVABC59, Concentration 99.01 uM, Number of replicates 2.0, Standard deviation 0.05869134101275442 %); 32.5% (PRVABC59, Concentration 198.0 uM, Number of replicates 2.0, Standard deviation 0.2009049231321535 %).

In the case of `c1ccc2c(CN3CCC(n4cccn4)CC3)c[nH]c2c1`, the inhibition reads like this: (PRVABC59, Concentration 49.5 uM, Number of replicates 2.0, Standard deviation 0.7832462431332359 %) 26.9%; (PRVABC59, Concentration 99.01 uM, Number of replicates 2.0, Standard deviation 1.440111283496493 %) 42.5%; (PRVABC59, Concentration 198.0 uM, Number of replicates 2.0, Standard deviation 0.6771494756145803 %) 60.2%.

For the compound `NC(=O)C1CCN(Cc2c[nH]c3ccccc23)CC1`, the inhibition is 5.72% (PRVABC59, Concentration 49.5 uM, Number of replicates 2.0, Standard deviation 3.887096953751933 %); 14.1% (PRVABC59, Concentration 99.01 uM, Number of replicates 2.0, Standard deviation 2.3727111220616615 %); 27.9% (PRVABC59, Concentration 198.0 uM, Number of replicates 2.0, Standard deviation 2.367525373820881 %).

Consider `O=C(O)c1ccn(C2CCN(Cc3c[nH]c4ccccc34)CC2)n1`, for which the inhibition (PRVABC59, Concentration 49.5 uM, Number of replicates 2.0, Standard deviation 1.5195725914554161 %) came out at 20.5%; the inhibition (PRVABC59, Concentration 99.01 uM, Number of replicates 2.0, Standard deviation 1.1461623032421138 %) turned out to be 35.4%; the inhibition (PRVABC59, Concentration 198.0 uM, Number of replicates 2.0, Standard deviation 1.0942994260377004 %) came out at 52.6%.

For the compound `NC(=O)[C@H]1CCCN(Cc2c[nH]c3ccccc23)C1`, the inhibition is, setting by setting: (PRVABC59, Concentration 49.5 uM, Number of replicates 2.0, Standard deviation 3.1390869089666538 %) 3.79%; (PRVABC59, Concentration 99.01 uM, Number of replicates 2.0, Standard deviation 3.56900861889403 %) 10.6%; (PRVABC59, Concentration 198.0 uM, Number of replicates 2.0, Standard deviation 2.510612912991002 %) 20.5%.

As to `NC[C@H]1C[C@@H](NC(=O)[C@@H](NC(=O)OCc2ccccc2)c2ccc(OCc3ccccc3)cc2)C1`, the inhibition runs as follows: (PRVABC59, Concentration 49.5 uM, Number of replicates 2.0, Standard deviation 0.8838686407925086 %) 24%; (PRVABC59, Concentration 99.01 uM, Number of replicates 2.0, Standard deviation 0.4383595932929543 %) 66.8%; (PRVABC59, Concentration 198.0 uM, Number of replicates 2.0, Standard deviation 0.05241044906026695 %) 91.6%.

With `NC[C@H]1C[C@H](NC(=O)[C@@H](NC(=O)OCc2ccccc2)c2ccc(OCc3ccccc3)cc2)C1`, the inhibition reads like this: (PRVABC59, Concentration 49.5 uM, Number of replicates 2.0, Standard deviation 1.2395145381206512 %) 10.3%; (PRVABC59, Concentration 99.01 uM, Number of replicates 2.0, Standard deviation 2.826506577153246 %) 46.7%; (PRVABC59, Concentration 198.0 uM, Number of replicates 2.0, Standard deviation 0.7649713696189122 %) 82.7%.

With `COc1cnccc1NC(=O)c1cccn(CC(C)C)c1=O`, the inhibition (PRVABC59, Concentration 49.5 uM, Number of replicates 2.0, Standard deviation 2.517858799186995 %) turned out to be 14.1%; the inhibition (PRVABC59, Concentration 99.01 uM, Number of replicates 2.0, Standard deviation 2.0130939800794283 %) is 24.9%; the inhibition (PRVABC59, Concentration 198.0 uM, Number of replicates 2.0, Standard deviation 1.1565850502914639 %) stood at 38%.

Take `O=C1NCc2ccccc2C12CCN(C1CS(=O)(=O)C1)CC2`: the inhibition runs as follows: (PRVABC59, Concentration 49.5 uM, Number of replicates 2.0, Standard deviation 2.478163590707131 %) -2.5%; (PRVABC59, Concentration 99.01 uM, Number of replicates 2.0, Standard deviation 1.6189007436906162 %) -1.76%; (PRVABC59, Concentration 198.0 uM, Number of replicates 2.0, Standard deviation 2.7604333789428463 %) -2.06%.

Source of the values: ChEMBL document CHEMBL5606458, “ASAP - ZIKV NS2B-NS3 protease fluorescence single point” (2024).
